Results as given in PubChem BioAssay (NCI).
Compounds without any hit were thinned out: in the full panel of roughly 83,000, 20% have a hit.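 Note: values are percent growth. 100 is the growth of untreated cells, values between 100 and 0 indicate rising inhibition; between -100 and 0 indicates cell death.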 Unmarked numbers belong to inactive results. Calls of active or inactive are those of the source. The calls were made as follows: active = growth percent below 10; inactive = the rest.

Columns and labels:
Assay in all cases: NCI-60 one-dose screen, 48 h (100 = growth as untreated, 0 = no growth, -100 = all killed)
Conditions in all cases: 10 µM unless noted
NCI-H23 lung = tested on: NCI-H23 lung
NCI-H226 lung = tested on: NCI-H226 lung
HOP-62 NSCLC = tested on: HOP-62 NSCLC
NCI-H460 lung = tested on: NCI-H460 lung
NCI-H522 lung = tested on: NCI-H522 lung
A549/ATCC NSCLC = tested on: A549/ATCC NSCLC
786-0 renal = tested on: 786-0 renal
DU-145 prostate = tested on: DU-145 prostate
K-562 leukemia = tested on: K-562 leukemia
MALME-3M melanoma = tested on: MALME-3M melanoma
MDA-MB-231 breast = tested on: MDA-MB-231 breast
RXF 393 renal = tested on: RXF 393 renal
SF-268 CNS = tested on: SF-268 CNS
SF-295 CNS = tested on: SF-295 CNS
SF-539 CNS = tested on: SF-539 CNS
UACC-257 melanoma = tested on: UACC-257 melanoma
M14 melanoma = tested on: M14 melanoma
HCT-15 colon = tested on: HCT-15 colon
NCI-H322M lung = tested on: NCI-H322M lung
COLO 205 colon = tested on: COLO 205 colon

Row | SMILES | growth (NCI-H23 lung) | growth (NCI-H226 lung) | growth (HOP-62 NSCLC) | growth (NCI-H460 lung) | growth (NCI-H522 lung) | growth (A549/ATCC NSCLC) | growth (786-0 renal) | growth (DU-145 prostate) | growth (K-562 leukemia) | growth (MALME-3M melanoma) | growth (MDA-MB-231 breast) | growth (RXF 393 renal) | growth (SF-268 CNS) | growth (SF-295 CNS) | growth (SF-539 CNS) | growth (UACC-257 melanoma) | growth (M14 melanoma) | growth (HCT-15 colon) | growth (NCI-H322M lung) | growth (COLO 205 colon)
1 | O=C(CCc1nnc(Cn2cncn2)o1)c1nc2ccccc2[nH]1 | 102% | 101% | 103% | 108% | 95.5% | 105% | 104% | 109% | 104% | 92% | 98.7% | 121% | 105% | 103% | 103% | 112% | 111% | 102% |  | 
2 | Cc1nn(-c2ccccc2)c2ncc3c(c12)C(=O)N(Cc1ccccc1)C3=O | 63.9% |  | 1.26% (active) | 4.79% (active) | 59.9% | 13.9% | -4.88% (active) | 98.9% |  | 72% | 14.3% | 68% | 81.3% | 1.19% (active) |  | 94.3% | 68.7% | 86.3% | 58.6% | 32.9%
3 | CCOc1nc(-c2ccccc2)cc2c(O)c(-c3nnco3)[nH]c(=O)c12 | 63.1% |  | 47.9% | 28.2% | 5.8% (active) | 38.9% | 57.9% | 50.8% | 39.3% | 59.9% | 38.7% |  | 52.5% | 36% | 54.9% | 11.8% | 59.4% | 23.5% | 65.3% | 72.2%
4 | Oc1[nH]c2ccc(Cl)cc2c1/C=c1/ccc2c(c1)N=C(c1ccc(C(F)(F)F)cc1)N=2 | 67.2% |  | 71.5% | 39.2% | 45.7% | 70.5% | 16.7% | 70% | 26.9% | 69.2% | 83.4% | 5.23% (active) |  | 40.9% | 80.1% | 66% | 54.4% | 54.1% | 84.3% | 
5 | CCCCCCCCCCCCCCCCCc1nccn1CCO | 70.7% |  | 68% | 24.6% | 52.6% | 64.7% | 62.3% | 90% | 3.81% (active) | 89.7% | 69.6% | 72.3% | 73.5% | 144% | 66.5% | 90.2% | 64.9% | 8.52% (active) | 78.1% | 19%
6 | Nc1ccc(C2=Nc3cccc4cccc(c34)S2)cc1 | 86.9% |  | 83.6% | 89.5% | 82.7% | 81.5% | 121% | 98.2% | 88.3% | 94.5% | 60% | 107% | 88.9% | 73% | 102% | 84.3% | 83.9% | 54.5% | 88.1% | 100%
7 | COc1ncc(-c2ccc3nccc(C#CCN4CCN(S(C)(=O)=O)CC4)c3c2)cc1NS(=O)(=O)c1ccc(F)cc1F |  | 9.35% (active) | 9.92% (active) | 6.27% (active) | -1.57% (active) | 5.73% (active) | -8.36% (active) | 17.9% | 8.7% (active) | -32.3% (active) | 10.5% | -23.5% (active) | 6.1% (active) | 13% | -16.1% (active) | -4.75% (active) | -2.97% (active) | 10.4% | -11.8% (active) | -55.1% (active)
8 | COc1ccc(-c2c(N)noc2-c2cc(OC)c3c(c2)OCCO3)cc1 | 1.48% (active) |  | 23% | 7.94% (active) | 0.361% (active) | 21.3% | 13.1% | -17.2% (active) |  | 81.2% | 27.5% | 39.2% | 26.8% | 12.8% | 4.21% (active) | 72.6% | -16.2% (active) | 15.7% | 53% | -75.8% (active)
9 | CCOc1cccc(C2CC(=O)Nc3cc4c(cc32)OCO4)c1 (stereo unspecified) |  | 65% | 87% | 94.2% | 66.5% | 94.2% | 93.4% | 94.5% | 48.2% | 83.4% | 111% | 78.8% | 89.4% | 76% | 91.7% | 94.5% | 102% | 77.3% | 91.1% | 96.8%
10 | O=C(/C(=N/O)S(=O)(=O)c1ccccc1)c1cccs1 | 94.2% |  | 94.4% | 102% | 143% | 106% | 99.8% | 115% | 93.1% | 106% | 109% |  | 106% | 104% | 109% | 106% | 105% | 105% | 111% | 104%
11 | Clc1ccc2nc(Cl)c3ccccc3c2c1 | 84.6% |  | 58.3% | -1.38% (active) | 75.7% | 28.7% | 46.8% | 62.9% | 88% | 67.2% | 74.9% | 59.6% | 76.3% |  | 63.8% | 93.1% | 99.9% | 91.4% | 37.6% | 78.3%
12 | COc1ccc(COC(C)=O)cc1 | 113% |  | 101% | 111% | 118% | 100% | 99.4% | 110% | 103% |  | 125% | 108% | 101% | 116% | 107% | 109% | 108% | 97.6% | 112% | 127%
13 | CN(C)CCCN1c2nc3ccccc3cc2Sc2cc3ccccc3nc21 | -34.2% (active) |  | 32% | -89.1% (active) | -67.7% (active) |  | -86.3% (active) |  | 4.31% (active) | -75.9% (active) | -82.8% (active) |  | 27.2% | -74.7% (active) | -94.6% (active) | -69.5% (active) | -70.6% (active) | 2.14% (active) | 18% | -89.2% (active)
14 | COc1ccc2c(c1)/C(=C\c1c[nH]c3ccc(F)cc13)C(=O)N2 | 81.4% |  | 88.8% | 87.7% | 80% | 70% | 96.5% | 84% | 62.5% | 120% | 106% | 95.4% |  | 100% | 91.8% | 108% | 105% | 66% | 75.9% | 103%
15 | CC(NC(=O)C(C)Oc1ccc(Cl)cc1Cl)C(=O)O (stereo unspecified) | 91.9% |  | 94.5% | 101% | 83.6% | 116% | 97.6% | 108% | 135% | 98.6% | 96.8% | 120% | 102% | 97.8% | 102% | 94.6% | 92.2% | 98.3% | 122% | 
16 | Cc1c(N(C)CS(=O)(=O)O)c(=O)n(-c2ccccc2)n1C | 109% |  | 92.7% | 121% | 89.8% | 97.1% | 91.5% | 112% | 102% | 94.1% | 107% | 115% | 115% | 98.9% | 106% | 108% | 103% | 103% | 96.9% | 115%
17 | CN(C)c1ccc(/C=C(\C#N)c2nc3ccccc3c(=O)[nH]2)cc1 | 70.2% |  | 105% | 87.3% | 84.2% | 99.5% | 91.9% | 93% | 118% | 75.8% | 76% | 91.1% | 69.4% | 92.9% | 93.6% |  | 97.3% | 97.2% | 89.7% | 
